Test results published in PubChem BioAssay (NCATS).
Records with an inconclusive call do not appear. The source made the active and inactive calls. Calls follow the shape of the dose curve; as a rule, active = well fitted curve in the direction sought with a large enough effect; inconclusive = small, poorly fitted or top-dose-only effect, or another doubt; inactive = no such curve, though single readings can be large; an effect the other way counts as inactive or inconclusive.

What was measured:
[1] = qHTS of pediatric cancer cell lines to identify multiple opportunities for drug repurposing: Primary screen for LAN-5 cells (AID 1347100)
From the text: (§1) Drug repurposing or repositioning has been offered as a strategy for drug development in oncology programs. This approach has special potential for childhood cancers and other rare or orphan diseases, where the expected return on new drug development has been a disincentive to pharmaceuticals.
(§2) In this project we exploit the poly-pharmacology of drugs to discover new indications via phenotypic screening of a panel of 19 well-characterized cell lines derived from solid tumors seen in children and adolescents. The goal is to identify approved drugs with previously unrecognized anticancer properties that has the potential to reveal new mechanisms and biological processes involved in carcinogenesis or drug resistance. We employed a titration-based paradigm (quantitative high-throughput screening or qHTS), where all compounds were tested at multiple concentrations for their effect on cell viability. […] We screened the NIH Chemical Genomics Center (NCGC) Pharmaceutical Collection (NPC) and Mechanism Interrogation Plate (MIPE) small molecule collections of approved and investigational compounds against these cell lines; and measured metabolically active cells after 48 hours of compound treatment as a proxy for cell viability. […]
(§3) [1] Shen, M et al. Quantitative high-throughput phenotypic screening of pediatric cancer cell lines identifies multiple opportunities for drug repurposing. […]

[2] = qHTS of pediatric cancer cell lines to identify multiple opportunities for drug repurposing: Primary screen for BT-12 cells (AID 1347101); also: nearly all actives have a fitted effect of over 25% in size
How it was run: (§4)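 Cells (500-1,000/well) rested 5 h, then received compounds for 48 h; metabolically active cells were measured by CellTiter-Glo luminescence. Final concentrations spanned up to 46 µM (MIPE, 11-point) or 0.59 nM-46 µM (NPC, 8-point) in primary screens, 11-point in follow-ups.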

[3] = qHTS of pediatric cancer cell lines to identify multiple opportunities for drug repurposing: Primary screen for Rh18 cells (AID 1347102); also: nearly all actives have a fitted effect of over 65% in size
From the text: as §1, §2, §3

[4] = qHTS of pediatric cancer cell lines to identify multiple opportunities for drug repurposing: Primary screen for OHS-50 cells (AID 1347103); also: nearly all actives have a fitted effect of over 40% in size
From the text: as §1, §2, §3

[5] = qHTS of pediatric cancer cell lines to identify multiple opportunities for drug repurposing: Primary screen for RD cells (AID 1347104); also: nearly all actives have a fitted effect of over 55% in size
From the text: Drug repurposing or repositioning has been offered as a strategy for drug development in oncology programs. This approach has special potential for childhood cancers and other rare or orphan diseases, where the expected return on new drug development has been a disincentive to pharmaceuticals. […] In this project we exploit the poly-pharmacology of drugs to discover new indications via phenotypic screening of a panel of 19 well-characterized cell lines derived from solid tumors seen in children and adolescents. […] We employed a titration-based paradigm (quantitative high-throughput screening or qHTS), where all compounds were tested at multiple concentrations for their effect on cell viability. […] We screened the NIH Chemical Genomics Center (NCGC) Pharmaceutical Collection (NPC) and Mechanism Interrogation Plate (MIPE) small molecule collections of approved and investigational compounds against these cell lines; and measured metabolically active cells after 48 hours of compound treatment as a proxy for cell viability. […] Assay Submitter: Nathalia J. Martinez, National Center for Advancing Translational Sciences, National Institutes of Health, Rockville, MD, USA; email: natalia.martinez@nih.gov Shen, M et al. Quantitative high-throughput phenotypic screening of pediatric cancer cell lines identifies multiple opportunities for drug repurposing. […]

[6] = qHTS of pediatric cancer cell lines to identify multiple opportunities for drug repurposing: Primary screen for MG 63 (6-TG R) cells (AID 1347105); also: nearly all actives have a fitted effect of over 50% in size
How it was run: (§5)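 Quantitative HTS format: each compound titrated (MIPE 11 points from 0.78 nM, NPC 8 points from 0.59 nM) onto cells plated 5 hours earlier. After 48 h at 37 degrees C, CellTiter-Glo luminescence was recorded.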

[7] = qHTS of pediatric cancer cell lines to identify multiple opportunities for drug repurposing: Primary screen for control Hh wild type fibroblast cells (AID 1347106);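 also: series mostly up to about 46 µM; a drop in luminescence marks cytotoxicity and a rise apparent proliferation; nearly all actives have a fitted effect of over 55% in size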
How it was run: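 Viability after 48 h compound treatment at 37C, 500-1,000 cells/well, read as ATP luminescence with CellTiter-Glo. Primary screens used 11-point (MIPE, 0.78 nM-46 µM) or 8-point (NPC, 0.59 nM-46 µM) final concentrations; follow-up screens used 11-point dilutions.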

[8] = qHTS of pediatric cancer cell lines to identify multiple opportunities for drug repurposing: Primary screen for Rh30 cells (AID 1347107); also: series mostly up to about 46 µM; nearly all actives have a fitted effect of over 75% in size
How it was run: as §4

[9] = qHTS of pediatric cancer cell lines to identify multiple opportunities for drug repurposing: Primary screen for Rh41 cells (AID 1347108);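 also: series mostly up to about 46 µM; luminescence drop marks cytotoxic hits; nearly all actives have a fitted effect of over 70% in size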
How it was run: as §5

[10] = target: N-terminal Xaa-Pro-Lys N-methyltransferase 1 (Homo sapiens) (UniProt Q9BV86); assay: qHTS Assay for Inhibitors of N-terminal methyltransferase 1 (NTMT1): LOPAC validation of the NTMT1 SAHH-coupled ThioGlo3 Assay (AID 1347143); conditions: recombinant NTMT1, SAHH-coupled ThioGlo3 fluorescence;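 also: SAH from peptide methylation measured as thiol fluorescence via SAHH coupling and ThioGlo3; potency is read from the fitted curve at half-maximal effect; nearly all actives have a fitted effect of over 70% in size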
Sequence of N-terminal Xaa-Pro-Lys N-methyltransferase 1 (Homo sapiens) (Q9BV86 whole entry, looked up): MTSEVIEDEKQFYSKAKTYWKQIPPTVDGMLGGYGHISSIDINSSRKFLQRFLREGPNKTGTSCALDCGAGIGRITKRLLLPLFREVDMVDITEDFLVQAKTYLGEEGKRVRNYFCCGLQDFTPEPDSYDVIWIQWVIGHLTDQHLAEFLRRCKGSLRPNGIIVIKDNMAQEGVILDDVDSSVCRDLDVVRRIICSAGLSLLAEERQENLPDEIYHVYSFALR
How it was run: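 Inhibition of NTMT1 methylation of peptide SPKRIA is followed by converting SAH with SAHH and labelling the released thiol with ThioGlo3. Plates are read at 340/450nm before and 30 min after reagent addition, both at room temperature.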

Measured: Potency

CC(=O)OC(C)OC(=O)C(C)c1ccc(-c2ccccc2)c(F)c1 (centres undefined)
not listed: [10]
inactive: all other assays above

CN1Cc2c(N)cccc2C(c2ccccc2)C1 (centres undefined)
active: [10] 35.5 µM
inactive: all other assays above
